Test results as given in PMC7862700, “An all-to-all approach to the identification of sequence-specific readers for epigenetic DNA modifications on cytosine”.

Columns and labels:
Assay in all cases: DAPPL (digital affinity profiling via proximity ligation, sequencing); 10 mM Tris-HCl pH 7.5, 50 mM NaCl, 1 mM DTT, 4% glycerol, room temperature, 30 min; GST-TFs on glutathione beads, 16-mer random dsDNA library, 0.1% formaldehyde crosslink after washing; high values mean tight binding
Details in all cases: protein: recombinant; tags: N-terminal GST; dsDNA, one strand shown
FLI1 = target: T1, FLI1 (Homo sapiens, UniProt Q01543 1-452)
T1 sequence: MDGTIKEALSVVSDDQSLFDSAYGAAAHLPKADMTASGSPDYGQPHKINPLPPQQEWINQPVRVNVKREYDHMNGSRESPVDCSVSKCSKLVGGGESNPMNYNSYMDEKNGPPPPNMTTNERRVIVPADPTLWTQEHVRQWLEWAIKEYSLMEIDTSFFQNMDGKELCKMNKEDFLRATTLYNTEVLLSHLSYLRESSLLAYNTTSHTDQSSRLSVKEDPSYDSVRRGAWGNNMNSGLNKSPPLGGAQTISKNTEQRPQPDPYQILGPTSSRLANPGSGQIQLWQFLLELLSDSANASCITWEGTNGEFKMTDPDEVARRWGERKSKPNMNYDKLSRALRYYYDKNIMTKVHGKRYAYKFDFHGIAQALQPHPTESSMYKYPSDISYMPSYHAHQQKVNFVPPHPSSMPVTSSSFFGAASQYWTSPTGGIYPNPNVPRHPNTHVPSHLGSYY
Method in brief: (§1)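 Beads coated with glutathione captured GST-fused human transcription factors that had been expressed in yeast, and the factors were then given DNA barcodes and pooled with a tag-only sample. The pools were incubated with 200 nmole of a random double-stranded 16-mer DNA library in Tris/NaCl/DTT/glycerol buffer for 30 min at room temperature, washed, crosslinked with 0.1% formaldehyde and proximity-ligated with BsaI/T4 ligase at 37 °C for 1 h. PCR amplification and Illumina NextSeq500 sequencing came last. Binding signal is each hexamer's read frequency for a factor divided by its frequency for the tag-only sample.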

ELK1 = target: T2, ELK1 (Homo sapiens, UniProt P19419 1-428)
T2 sequence: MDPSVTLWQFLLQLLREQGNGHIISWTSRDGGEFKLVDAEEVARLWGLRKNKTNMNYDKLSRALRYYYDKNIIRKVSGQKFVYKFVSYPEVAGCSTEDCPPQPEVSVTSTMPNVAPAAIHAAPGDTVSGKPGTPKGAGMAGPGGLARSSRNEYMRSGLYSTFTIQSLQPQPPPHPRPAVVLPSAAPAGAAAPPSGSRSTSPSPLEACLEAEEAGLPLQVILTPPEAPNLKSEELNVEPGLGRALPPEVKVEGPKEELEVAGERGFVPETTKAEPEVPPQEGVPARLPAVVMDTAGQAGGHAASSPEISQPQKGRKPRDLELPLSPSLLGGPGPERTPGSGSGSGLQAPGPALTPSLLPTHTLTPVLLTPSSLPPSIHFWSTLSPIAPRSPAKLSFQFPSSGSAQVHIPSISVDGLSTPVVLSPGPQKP
Method in brief: as §1

GABPA = target: T3, GABPA (Homo sapiens, UniProt Q06546 1-454)
T3 sequence: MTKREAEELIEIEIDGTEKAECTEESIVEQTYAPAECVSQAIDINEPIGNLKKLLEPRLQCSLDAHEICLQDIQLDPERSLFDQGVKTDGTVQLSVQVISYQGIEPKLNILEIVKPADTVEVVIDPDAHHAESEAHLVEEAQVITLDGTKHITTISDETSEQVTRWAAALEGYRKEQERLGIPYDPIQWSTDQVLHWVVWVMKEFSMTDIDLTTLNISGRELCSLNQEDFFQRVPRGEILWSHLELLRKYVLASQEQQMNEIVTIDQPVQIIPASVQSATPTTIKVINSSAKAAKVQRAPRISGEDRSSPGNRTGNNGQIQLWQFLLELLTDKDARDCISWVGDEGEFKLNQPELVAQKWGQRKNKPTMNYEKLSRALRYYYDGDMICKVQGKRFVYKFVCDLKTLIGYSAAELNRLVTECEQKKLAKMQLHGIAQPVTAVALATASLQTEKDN
Method in brief: as §1

ERG = target: T4, ERG (Homo sapiens, UniProt P11308 1-479)
T4 sequence: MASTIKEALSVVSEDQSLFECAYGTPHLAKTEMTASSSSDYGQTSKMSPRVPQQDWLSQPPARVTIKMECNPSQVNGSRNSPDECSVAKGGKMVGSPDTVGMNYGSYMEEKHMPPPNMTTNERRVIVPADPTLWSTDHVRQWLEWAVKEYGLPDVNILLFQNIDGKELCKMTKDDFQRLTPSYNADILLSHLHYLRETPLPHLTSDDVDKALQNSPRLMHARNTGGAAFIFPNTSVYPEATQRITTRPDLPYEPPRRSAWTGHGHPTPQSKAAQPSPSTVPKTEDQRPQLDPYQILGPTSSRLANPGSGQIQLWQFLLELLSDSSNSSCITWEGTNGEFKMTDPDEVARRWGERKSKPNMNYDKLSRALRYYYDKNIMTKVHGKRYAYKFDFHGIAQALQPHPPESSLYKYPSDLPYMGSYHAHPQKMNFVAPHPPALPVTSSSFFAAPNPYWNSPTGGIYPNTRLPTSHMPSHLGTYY
Method in brief: as §1

ELF1 = ELF1 (Homo sapiens, UniProt P32519 1-619)
Method in brief: as §1

EHF = target: T5, EHF (Homo sapiens, UniProt Q9NZC4 1-300)
T5 sequence: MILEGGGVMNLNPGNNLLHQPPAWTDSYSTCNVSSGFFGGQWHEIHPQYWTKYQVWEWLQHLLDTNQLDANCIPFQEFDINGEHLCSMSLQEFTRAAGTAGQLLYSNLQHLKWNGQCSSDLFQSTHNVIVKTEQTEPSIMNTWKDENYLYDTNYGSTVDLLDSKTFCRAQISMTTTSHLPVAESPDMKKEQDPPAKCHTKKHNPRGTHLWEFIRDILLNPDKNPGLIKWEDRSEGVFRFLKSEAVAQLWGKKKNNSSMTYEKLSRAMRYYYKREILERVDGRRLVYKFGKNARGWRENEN
Method in brief: as §1

SPI1 = SPI1 (Homo sapiens, UniProt P17947 1-270)
Method in brief: as §1

SPIB = SPIB (Homo sapiens, UniProt Q01892 1-262)
Method in brief: as §1

ELK3 = target: T6, ELK3 (Homo sapiens, UniProt P41970 1-407)
T6 sequence: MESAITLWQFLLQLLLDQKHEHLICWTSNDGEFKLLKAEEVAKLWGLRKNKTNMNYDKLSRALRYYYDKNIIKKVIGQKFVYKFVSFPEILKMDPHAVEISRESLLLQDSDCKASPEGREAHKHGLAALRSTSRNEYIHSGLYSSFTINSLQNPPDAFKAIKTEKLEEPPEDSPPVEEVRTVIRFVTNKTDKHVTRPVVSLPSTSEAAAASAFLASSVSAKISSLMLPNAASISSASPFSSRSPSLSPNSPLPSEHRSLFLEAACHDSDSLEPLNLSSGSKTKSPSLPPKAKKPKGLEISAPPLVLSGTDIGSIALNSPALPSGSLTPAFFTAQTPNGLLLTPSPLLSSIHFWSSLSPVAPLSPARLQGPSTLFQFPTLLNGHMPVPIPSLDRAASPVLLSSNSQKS
Method in brief: as §1

Chain of ELF1 (P32519 whole entry): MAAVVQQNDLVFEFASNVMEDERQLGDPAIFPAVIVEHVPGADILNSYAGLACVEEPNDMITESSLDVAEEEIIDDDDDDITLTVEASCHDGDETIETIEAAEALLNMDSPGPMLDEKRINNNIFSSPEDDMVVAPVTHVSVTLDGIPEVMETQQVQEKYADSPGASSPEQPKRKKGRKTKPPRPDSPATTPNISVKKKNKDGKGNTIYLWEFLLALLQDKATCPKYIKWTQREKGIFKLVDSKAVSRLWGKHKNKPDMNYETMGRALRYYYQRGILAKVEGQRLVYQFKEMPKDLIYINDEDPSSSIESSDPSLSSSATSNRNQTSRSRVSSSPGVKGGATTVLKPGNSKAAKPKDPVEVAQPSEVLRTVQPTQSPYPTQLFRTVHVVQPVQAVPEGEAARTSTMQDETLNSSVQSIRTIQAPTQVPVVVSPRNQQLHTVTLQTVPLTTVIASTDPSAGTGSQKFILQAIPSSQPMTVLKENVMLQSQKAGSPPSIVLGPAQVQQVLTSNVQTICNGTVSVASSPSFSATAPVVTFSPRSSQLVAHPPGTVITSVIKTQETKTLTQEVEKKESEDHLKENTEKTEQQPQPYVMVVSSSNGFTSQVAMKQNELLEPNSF
Chain of SPIB (Q01892 whole entry): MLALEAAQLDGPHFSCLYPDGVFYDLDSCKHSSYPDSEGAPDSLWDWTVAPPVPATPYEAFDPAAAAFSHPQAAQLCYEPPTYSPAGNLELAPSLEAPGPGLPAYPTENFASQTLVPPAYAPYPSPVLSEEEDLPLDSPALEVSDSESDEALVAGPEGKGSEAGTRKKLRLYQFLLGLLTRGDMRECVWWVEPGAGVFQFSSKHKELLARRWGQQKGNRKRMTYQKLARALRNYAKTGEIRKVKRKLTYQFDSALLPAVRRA

Row | Sequence | binding signal (FLI1) | binding signal (ELK1) | binding signal (GABPA) | binding signal (ERG) | binding signal (ELF1) | binding signal (EHF) | binding signal (SPI1) | binding signal (SPIB) | binding signal (ELK3)
1 | TGTTGC | 1.33 fold enrichment (6-mer frequency, TF over GST control) | 1.32 fold enrichment (6-mer frequency, TF over GST control) | 1.33 fold enrichment (6-mer frequency, TF over GST control) | 1.3 fold enrichment (6-mer frequency, TF over GST control) | 1.31 fold enrichment (6-mer frequency, TF over GST control) | 1.3 fold enrichment (6-mer frequency, TF over GST control) | 1.33 fold enrichment (6-mer frequency, TF over GST control) | 1.35 fold enrichment (6-mer frequency, TF over GST control) | 1.4 fold enrichment (6-mer frequency, TF over GST control)
2 | GTATCC | 1.88 fold enrichment (6-mer frequency, TF over GST control) | 1.9 fold enrichment (6-mer frequency, TF over GST control) | 1.78 fold enrichment (6-mer frequency, TF over GST control) | 1.89 fold enrichment (6-mer frequency, TF over GST control) | 1.89 fold enrichment (6-mer frequency, TF over GST control) | 1.92 fold enrichment (6-mer frequency, TF over GST control) | 1.7 fold enrichment (6-mer frequency, TF over GST control) | 1.89 fold enrichment (6-mer frequency, TF over GST control) | 1.88 fold enrichment (6-mer frequency, TF over GST control)
3 | TTCAAA | 1.23 fold enrichment (6-mer frequency, TF over GST control) | 1.23 fold enrichment (6-mer frequency, TF over GST control) | 1.4 fold enrichment (6-mer frequency, TF over GST control) | 1.2 fold enrichment (6-mer frequency, TF over GST control) | 1.34 fold enrichment (6-mer frequency, TF over GST control) | 1.24 fold enrichment (6-mer frequency, TF over GST control) | 1.26 fold enrichment (6-mer frequency, TF over GST control) | 1.3 fold enrichment (6-mer frequency, TF over GST control) | 1.36 fold enrichment (6-mer frequency, TF over GST control)
4 | TTGAAT | 1.11 fold enrichment (6-mer frequency, TF over GST control) | 1.08 fold enrichment (6-mer frequency, TF over GST control) | 1.15 fold enrichment (6-mer frequency, TF over GST control) | 1.1 fold enrichment (6-mer frequency, TF over GST control) | 1.12 fold enrichment (6-mer frequency, TF over GST control) | 1.11 fold enrichment (6-mer frequency, TF over GST control) | 1.12 fold enrichment (6-mer frequency, TF over GST control) | 1.03 fold enrichment (6-mer frequency, TF over GST control) | 1.04 fold enrichment (6-mer frequency, TF over GST control)
5 | TTCTGG | 1.36 fold enrichment (6-mer frequency, TF over GST control) | 1.16 fold enrichment (6-mer frequency, TF over GST control) | 1.32 fold enrichment (6-mer frequency, TF over GST control) | 1.31 fold enrichment (6-mer frequency, TF over GST control) | 1.14 fold enrichment (6-mer frequency, TF over GST control) | 1.2 fold enrichment (6-mer frequency, TF over GST control) | 1.24 fold enrichment (6-mer frequency, TF over GST control) | 1.18 fold enrichment (6-mer frequency, TF over GST control) | 1.48 fold enrichment (6-mer frequency, TF over GST control)
6 | CTTAGA | 1.13 fold enrichment (6-mer frequency, TF over GST control) | 1.11 fold enrichment (6-mer frequency, TF over GST control) | 1.17 fold enrichment (6-mer frequency, TF over GST control) | 1.09 fold enrichment (6-mer frequency, TF over GST control) | 1.08 fold enrichment (6-mer frequency, TF over GST control) | 1.1 fold enrichment (6-mer frequency, TF over GST control) | 1.11 fold enrichment (6-mer frequency, TF over GST control) | 1.11 fold enrichment (6-mer frequency, TF over GST control) | 1.02 fold enrichment (6-mer frequency, TF over GST control)
7 | CTTGGT | 1.63 fold enrichment (6-mer frequency, TF over GST control) | 1.44 fold enrichment (6-mer frequency, TF over GST control) | 1.55 fold enrichment (6-mer frequency, TF over GST control) | 1.42 fold enrichment (6-mer frequency, TF over GST control) | 1.46 fold enrichment (6-mer frequency, TF over GST control) | 1.53 fold enrichment (6-mer frequency, TF over GST control) | 1.4 fold enrichment (6-mer frequency, TF over GST control) | 1.57 fold enrichment (6-mer frequency, TF over GST control) | 1.66 fold enrichment (6-mer frequency, TF over GST control)
